# In PubChem BioAssay AID1345085 (National Center for Advancing Translational Sciences (NCATS), 2018):
# Inconclusive results are not listed. Where a call stands in place of a potency, no number is given. Active and inactive are the calls of the source. Calls follow the shape of the dose curve; as a rule, active = well fitted cell-killing curve with a large enough effect; inconclusive = small, poorly fitted or top-dose-only effect, or effect the other way; inactive = no such curve, though single readings can be large or run the other way.
# Test system: C33A
# Experiment: Confirmatory qHTS for gynecologic anti-cancer compounds from libraries of approved drugs and bioactive compounds; also: nearly all actives have a fitted effect of over 55% in size
# Details: gynecologic cancer cell panel viability, ATPlite luminescence, 48 h; series mostly up to 57.6 µM
# Summary of the method: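 Cells (1,000/well) plated 16 h, then exposed 48 h at 37 °C to 11 concentrations (1:3) from 57.5 uM to 0.977 nM. Viability by ATPlite luminescence after 15 min; IC50 derived, with HEK 293T used for selectivity index.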
# Potency is read from the fitted curve at half-maximal effect.
row,SMILES,Potency
1,CN(C)/N=N/c1nc[nH]c1C(N)=O,inactive
2,Cc1cnc(Nc2ccc(OCCN3CCCC3)cc2)nc1Nc1cccc(S(=O)(=O)NC(C)(C)C)c1,inactive
3,COc1ccc2c(c1OC)C(=O)O[C@@H]2[C@H]1c2c(cc3c(c2OC)OCO3)CCN1C,inactive
4,CC(C)c1nn(-c2c(Cl)cccc2Cl)c2nc(Cc3ccc(OCCO)cc3)[nH]c(=O)c12,96.8 nM (active)
5,CCCC(=O)O[C@]1(C(=O)CCl)[C@@H](C)C[C@H]2[C@@H]3CCC4=CC(=O)C=C[C@]4(C)[C@@]3(F)C(=O)C[C@@]21C,inactive
6,Cc1cc(Nc2nc(N[C@@H](C)c3ncc(F)cn3)ncc2Cl)n[nH]1,inactive
7,Cc1cnc(Nc2cccc(CN3CCOCC3)c2)nc1Nc1cccc(S(=O)(=O)NC(C)(C)C)c1,24300 nM (active)
8,CC(C)Nc1cc(-c2c[nH]c(C(=O)N[C@H](CO)c3cccc(Cl)c3)c2)c(Cl)cn1,inactive
9,COc1ccc(OC)c(-c2nnc3ccc(-c4ccc(OC)c(O[C@@H]5CCOC5)c4)nn23)c1,inactive
10,COc1cccc2c1C(=O)c1c(O)c3c(c(O)c1C2=O)C[C@@](O)(C(=O)CO)C[C@@H]3O[C@H]1C[C@H](N)[C@H](O[C@@H]2CCCCO2)[C@H](C)O1,2430 nM (active)
11,c1nc2nc(Nc3ccc(N4CCOCC4)cc3)nc(NC3CCCCC3)c2[nH]1,inactive
12,CN(c1nccc(=O)[nH]1)C1CCN(c2nc3ccccc3n2Cc2ccc(F)cc2)CC1,inactive
13,Nc1ncnc2c1ncn2[C@@H]1O[C@H](CO)C[C@H]1O,inactive
